According to PubChem BioAssay (Tox21):
Activity calls are given as the source filed them. Calls come from the whole dose curve.

What follows are compounds tested against Estrogen receptor (Homo sapiens) (UniProt P03372) (assay: qHTS assay to identify small molecule agonists of the estrogen receptor alpha (ER-alpha) signaling pathway (AID 743075;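 note: HEK293 GripTite cells with ER-alpha and UAS-driven beta-lactamase reporter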)). Conditions: HEK293 ER-alpha-UAS-bla, beta-lactamase FRET ratio, 18 h; series mostly up to 70.1 µM; activation: at the top concentration.
Sequence of Estrogen receptor (Homo sapiens) (P03372 whole entry, looked up): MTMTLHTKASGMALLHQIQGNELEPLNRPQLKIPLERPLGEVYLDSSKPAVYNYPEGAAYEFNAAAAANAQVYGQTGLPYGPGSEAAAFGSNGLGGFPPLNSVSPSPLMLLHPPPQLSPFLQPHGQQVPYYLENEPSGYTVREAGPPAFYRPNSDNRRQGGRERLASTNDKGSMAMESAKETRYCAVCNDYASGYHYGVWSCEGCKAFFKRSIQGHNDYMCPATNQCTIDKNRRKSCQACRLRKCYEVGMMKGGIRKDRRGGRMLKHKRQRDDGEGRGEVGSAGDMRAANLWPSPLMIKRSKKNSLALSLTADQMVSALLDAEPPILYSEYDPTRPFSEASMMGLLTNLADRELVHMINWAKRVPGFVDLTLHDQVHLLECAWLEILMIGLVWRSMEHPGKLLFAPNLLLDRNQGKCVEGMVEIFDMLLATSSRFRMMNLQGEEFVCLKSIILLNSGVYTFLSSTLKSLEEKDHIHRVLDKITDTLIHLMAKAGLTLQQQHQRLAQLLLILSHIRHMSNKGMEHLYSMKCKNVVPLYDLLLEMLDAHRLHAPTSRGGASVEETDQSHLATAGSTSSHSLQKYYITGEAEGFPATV
% is set by controls: 0 for no effect and ±100 for the full control effect; potency is the fitted concentration of half-maximal effect.

Compound | activation | Potency
Brc1cc(Br)c(Oc2cc(Br)c(Br)cc2Br)cc1Br | -4.12% (inactive) | 
O=C=Nc1cccc(C(F)(F)F)c1 | 8.4% (inactive) | 
CCCCN1CCCC1C(=O)Nc1c(C)cc(C)cc1C (stereo not given) | 1.02% (inactive) | 
O=C(OCC(O)CO)c1ccccc1Nc1ccnc2cc(Cl)ccc12 (stereo not given) | -1.45% [at 32.9 µM] (inactive) | 
O=Cc1c2ccccc2c(Cl)c2ccccc12 |  | 13.5 µM [inconclusive] (active)
CCC=CC#N | 0.81% (inactive) | 
C=CC(=O)[O-].C=CC(=O)[O-].[Zn+2] | -0.902% (inactive) | 
CC(C)=CCC1C(=O)N(c2ccccc2)N(c2ccccc2)C1=O | -0.776% (inactive) | 
C=C1CCC2CC1C2(C)C (stereo not given) | 1.07% (inactive) | 
O=C(O)CCC(=O)C(=O)O |  | inactive
C=C1c2cccc(O)c2C(O)=C2C(=O)[C@]3(O)C(O)=C(C(N)=O)C(=O)[C@@H](N(C)C)[C@@H]3[C@@H](O)[C@H]12 | -1.22% [at 32.9 µM] (inactive) | 
CN1C(C(=O)Nc2ccccn2)=C(O)c2sccc2S1(=O)=O | -1.34% [at 32.9 µM] (inactive) | 
Cc1cscn1 | -1.92% (inactive) | 
CCOC(=O)C1=C(C)NC(C)=C(C(=O)OC)C1c1cccc(Cl)c1Cl (stereo not given) |  | 10.7 µM [activator] (active)
COc1cc(N)c(Cl)cc1C(=O)NC1CCN(CCCOc2ccc(F)cc2)CC1OC (stereo not given) | 1.63% [at 32.9 µM] (inactive) | 
C=C(C)C(=O)OCCOCCOC(=O)C(=C)C | -0.97% (inactive) | 
CC(=O)Oc1ccc([N+](=O)[O-])cc1CCl | 9.43% (inactive) | 
Cc1ccccc1N=C(N)Nc1ccccc1C | -0.498% (inactive) | 
CC1=Nc2ccc3ccccc3c2C1(C)C | 6.2% (inactive) | 
CC(C)c1nc(CN(C)C(=O)N[C@H](C(=O)N[C@@H](Cc2ccccc2)C[C@H](O)[C@H](Cc2ccccc2)NC(=O)OCc2cncs2)C(C)C)cs1 |  | inactive
